# Source: PubChem
# An excerpt weighted towards active compounds, which were near 8.3% of everything screened.
# FMDV antiviral: foot and mouth disease virus antiviral activity; hit rate 1.2% among 410,000; AID 1159524; FMDV antiviral cell-based qHTS; Potency, µM (titrated, usually from 57.9 µM), hits mostly inhibitors; calls by dose curve; tested in HEK293T cells; further: read-out not given here; nearly all actives have a fitted effect of over 45% in size
# Giardia FBPA inh: inhibitors of Giardia lamblia fructose-1,6-bisphosphate aldolase; hit rate 0.71% among 290,000; A8B2U2; purified Giardia FBPA; Potency, µM (series often up to 59.6 µM), hits mostly inhibitors; further: nearly all actives have a fitted effect of over 55% in size
# Target sequence (A8B2U2 whole entry, looked up): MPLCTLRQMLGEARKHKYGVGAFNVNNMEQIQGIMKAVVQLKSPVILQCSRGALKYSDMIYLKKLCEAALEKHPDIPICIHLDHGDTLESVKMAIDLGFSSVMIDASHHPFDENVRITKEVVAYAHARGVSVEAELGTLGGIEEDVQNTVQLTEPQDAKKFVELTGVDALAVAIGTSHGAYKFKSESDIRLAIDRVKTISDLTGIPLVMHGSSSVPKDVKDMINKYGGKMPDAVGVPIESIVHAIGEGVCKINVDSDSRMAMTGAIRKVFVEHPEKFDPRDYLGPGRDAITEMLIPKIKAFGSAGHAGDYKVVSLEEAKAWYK
#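 40 nM FBPA preincubated 10 min at RT with compound (up to 57.5 uM final), then substrate plus GAPDH/TPI/NAD/arsenate coupling and diaphorase/resazurin added. Fluorescence read after 20 min at RT, 525/598 nm.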
# HCMV antiviral: inhibitors of human cytomegalovirus; hit rate 4.5% among 410,000; HFF cells, HCMV-luciferase reporter, 72 h; stronger effect = lower value; activity change, negative = inhibition, % at 57.5 µM; in the data active means activity change below about -60%; inconclusive means no clear call, values can overlap the other calls; inactive means above about -39%
#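 Two compound doses tested in HFFs infected with HCMV-luciferase, MOI 1 PFU/cell, 72 h at 37C. Lysate luminescence read with OneGlo; data normalized against buffer-only and 10uM Salinomycin inhibitor controls.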
# HCV inhibitor: blocks hepatitis C virus; Huh7.5.1 HCVcc-Cre infection, luciferase reporter, 44 h; Potency, µM (highest dose often 41.8 µM), hits mostly inhibitors; hit rate 3.4% among 340,000
#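 Infectious HCVcc-Cre (~0.5 moi) was added to cells just after compound, with cells seeded 4 h earlier at 1,000 per well. Luciferase activity after 44 h culture reported infection; substrate was incubated 15 min at room temperature before reading.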
# MARV entry inh: blocks Marburg virus binding to or entry into cells | Marburg virus pseudotyped entry inhibition, cell reporter | Potency, µM (highest dose often 37.8 µM), usual class: inhibitors | hit rate 1.8% among 300,000 | AID 540276; calls by dose curve; tested in HEK293 cells
# Lassa entry inh: inhibitors of Lassa virus binding or cell entry | Lassa virus pseudotype entry inhibition, cell reporter | Potency, µM (doses to about 37.9 µM), hits mostly inhibitors | hit rate 1.2% among 300,000; calls by dose curve; tested in HEK293 cells; further: nearly all actives have a fitted effect of over 50% in size
# Numbers stand for hits; i = inactive; ? = inconclusive; nt = no result shown; ! = not active in a repeat; [ ] = dose if it differs, or a comment. Unless noted, the call rests on the fitted dose curve; in most records, active means well fitted curve in the direction sought with a large enough effect; inconclusive means small, poorly fitted or top-dose-only effect, or another doubt; inactive means no such curve, though single readings can be large; an effect the other way counts as inactive or inconclusive.
SMILES,FMDV antiviral,Giardia FBPA inh,HCMV antiviral,HCV inhibitor,MARV entry inh,Lassa entry inh
Cc1ccc(CCNC(=O)C2CCCN(S(=O)(=O)c3ccc4c(c3)oc(=O)n4C)C2)cc1 (centres undefined),i,nt,i,nt,i,i
C=COCCCNc1ncnc2sc(-c3ccccc3)cc12,?,i,?,8.91µM,nt,nt
CC(C)=CCCC(C)=CCN1C(=O)[C@@]2(CC(C)=C[C@@H](COCc3ccccc3)O2)c2ccccc21,nt,nt,nt,nt,i,nt
O=C(CSc1nc2c([nH]c3ccccc32)c(=O)n1-c1cccc(C(F)(F)F)c1)N1CCc2ccccc21,i,nt,i,nt,nt,i
COc1cccc(Nc2ncc3nc(-c4cn(C)c5ccccc45)c(=O)n(CCC#N)c3n2)c1,i,i,nt,nt,nt,nt
COc1cc(CCNC2=CC(=O)c3ncccc3C2=O)ccc1O,39.8µM,nt,i,?,?,?
C[C@H](CCC(=O)NCC(=O)O)C1CC[C@H]2C3CC[C@@H]4C[C@H](O)CC[C@]4(C)C3C[C@H](O)[C@]12C (some centres undefined),i,nt,nt,nt,nt,nt
O=C(CNc1cccc(S(=O)(=O)N2CCCCC2)c1)Nc1ccc(C(F)(F)F)cc1,?,nt,-79,nt,nt,nt
Cc1ccc(CN2CCN(Cc3ccncc3)CC2CCO)o1 (centres undefined),i,i,i,i,i,i
Cc1ccc(C2c3[nH]c4ccccc4c3CCN2C(=O)CSc2ccccc2)cc1 (centres undefined),i,nt,i,nt,nt,10µM
Cc1ccc(Sc2ccc(N3CCCC(C(=O)Nc4ccc(Br)cc4)C3)nn2)cc1 (centres undefined),i,nt,i,nt,i,1.1µM
Cc1ccccc1/C=C/C1=NCCN1,i,i,i,i,11.2µM,?
O=C(CNC(=O)c1ccccc1)OCc1cc(=O)n2ccsc2n1,i,nt,i,nt,nt,i
COc1ccc(N2CCN(C(=O)COc3ccc4ccccc4c3)CC2)cc1,i,i,i,i,i,i
CCOC(=O)[C@]12C[C@]3(C)CCN(C(=O)N[C@@H]1c1ccccc1)[C@@H]32,nt,nt,nt,nt,i,nt
COc1cccc(-c2cc3c(Nc4cccnc4)nccc3n2C)c1,nt,nt,i,nt,nt,nt
COc1ccc(-c2cc(C(=O)N/N=C(\C)c3cccnc3)c3ccccc3n2)cc1,i,i,i,nt,i,i
COc1ccc2c(c1)[C@H]1[C@H](CO2)[C@H](c2ccccc2)[C@]2(C)C(=O)N(Cc3ccc(C)cc3)CC(=O)N12,i,nt,nt,10µM,nt,nt
O=C(CSc1nc(-c2ccccc2)cs1)N1CCN(C(=O)c2ccco2)CC1,?,i,-103,i,i,i
COCCN(C(=O)CSc1nnc(C)n1Cc1ccccc1)c1c(N)n(Cc2ccccc2)c(=O)[nH]c1=O,i,i,nt,i,?,i
O=C(Oc1ccc(C(=S)N2CCOCC2)cc1)c1ccccc1,i,i,i,i,?,i
Cc1ccc2nsnc2c1S(=O)(=O)N(Cc1ccco1)Cc1cc2ccc(C)c(C)c2[nH]c1=O,i,i,-85,i,1.6µM,?
CC(NCC(=O)Nc1ccccc1C(=O)NC1CC1)c1ccc(Cl)cc1 (centres undefined),20µM,nt,i,nt,nt,nt
CC(=O)Nc1ccc2nc(-c3ccncc3)[nH]c2c1,i,i,i,i,i,i
COc1ccc(NC(=O)CN(C)CC(=O)Nc2cccc(F)c2)cc1Cl,i,i,i,i,?,?
SMILES,FMDV antiviral,Giardia FBPA inh,HCMV antiviral,HCV inhibitor,MARV entry inh,Lassa entry inh
O=c1ccc2[n+]([O-])c3ccc(O)cc3oc-2c1,i,?,-61.0,i,nt,nt
CC1OC(OCC2OC(Oc3cc(O)c4c(c3)OC(c3ccc(O)cc3)CC4=O)C(O)C(O)C2O)C(O)C(O)C1O (centres undefined),nt,i,nt,nt,nt,nt
CCOc1ccccc1Nc1cc(C)c2cccc(C)c2n1,i,i,i,7.9µM,?,i
CSc1nnc(NC(=O)c2cc(=O)c3cc(C)cc(C)c3o2)s1,i,i,i,i,i,i
Cc1ccc2c(c1)C(=O)C1(O)CCN(c3ccccc3)C1=N2 (centres undefined),i,i,nt,nt,nt,nt
COc1cc(NC(=O)C2=C(N3CCOCC3)/C(=C/c3ccc(Cl)cc3)CC2)cc(OC)c1OC,?,i,i,i,16µM,i
CC(C)(CO)N1CCN(C(=S)Nc2ccccc2)CC1,22µM,i,i,i,nt,nt
CCOC(=O)c1cccc(NS(=O)(=O)c2c(C)nc3sc(C)cn3c2=O)c1,i,nt,i,nt,nt,i
O=C(NCc1ccc2c(c1)OCO2)c1nc(S(=O)(=O)Cc2ccccc2)ncc1Cl,15.8µM,nt,-103.0,?,?,?
COc1ccc(-c2c3c(=O)n(C)c(=O)n(C)c3cn2-c2cc(OC)ccc2OC)cc1,i,i,i,?,13µM,?
CC(CCCN1CCCC1)Nc1ccnc2cc(Cl)ccc12 (centres undefined),i,nt,?,?,3.5µM,i
CC(=O)N1c2ccccc2CC1C(=O)N1CCN(c2cc(Cl)ccc2C)CC1 (centres undefined),?,nt,i,nt,nt,i
Cc1ccc(OCCn2c(Br)nc3c2c(=O)n(C)c(=O)n3C)cc1,i,i,?,8.9µM,i,i
Cc1cc(C)nc(SCC(=O)Nc2ccnc3ccccc23)n1,?,i,-88.9,1.78µM,?,?
Cc1ncc(CO)c(/C=N/NC(=S)Nc2ccc(C(C)C)cc2)c1O,i,i,i,11.2µM,nt,nt
CC1(c2ccc(Cl)cc2)CC(C)(C)N(C(=O)c2cccc(F)c2)c2ccccc21 (centres undefined),i,nt,-65,nt,nt,i
CC1CCCN1c1ccnc2cc(Cl)ccc12 (centres undefined),i,nt,i,?,?,i
O=C1CCCC=C1[C@H](O)CCCCBr,nt,i[12.9 µM],nt,nt,nt,nt
C=CC[C@@H]1C=C[C@H](O/N=C2\c3cc(OC)ccc3O[C@H](c3cccc(OC)c3)[C@H]2O)[C@H](CO)O1,nt,i[12.9 µM],nt,nt,nt,nt
CC(=O)NC(Cc1ccc(N(CCCl)CCCl)cc1)C(=O)O (centres undefined),nt,i,i,i,?,i
CN(C)CCCn1c(-c2nonc2N)nc2cnccc21,nt,nt,nt,nt,nt,i
CCN1C(=NCc2ccccc2)NC(c2cccc(C(F)(F)F)c2)C(C(=O)OC)=C1C (centres undefined),nt,nt,nt,nt,i,nt
Oc1ccc(-c2csc(Nc3ccccn3)n2)cc1O,i,i,i,i,nt,nt
CC(=O)Nc1cccc(C#Cc2cncnc2Nc2ccc(OCc3cccc(F)c3)c(Cl)c2)c1,nt,nt,nt,nt,nt,15.8µM
Cc1c(Cl)sn(-c2ccc(Cl)cc2)c1=O,?,i,-101,2.5µM,?,9.2µM
SMILES,FMDV antiviral,Giardia FBPA inh,HCMV antiviral,HCV inhibitor,MARV entry inh,Lassa entry inh
CCCCCCCc1cc2ccc(F)cc2c2c(C(=O)OC)c(C(=O)OC)c(C(=O)OC)n12,nt,nt,nt,nt,i,nt
COc1ccc(CN2CC(=O)N(c3ccccc3OC)C2=S)cc1OC,i,i,i,i,i,i
Cc1cc(NC(=O)Cc2ccccc2)c2ccccc2n1,?,i,-85.8,?,nt,nt
Cc1ccc(-c2c(C)n3c4c(=O)n(C)c(=O)n(C)c4nc3n2-c2cccc(O)c2)cc1,i,nt,i,nt,i,?
O=C(Cc1ccc(-c2ccccc2)cc1)NCCS(=O)(=O)N1CCN(c2ccc(F)cc2)CC1,i,nt,?,nt,nt,i
Cc1cc(C)c2cc(C#N)c(SCC(=O)Nc3cc(C)on3)nc2c1,i,nt,-60.6,i,i,nt
COc1ccc(-c2nc3cnc(N4CCOCC4)nc3n(Cc3cccs3)c2=O)cc1,i,i,nt,nt,nt,nt
COc1cc(CNC2CCCC2)cc(Cl)c1OCc1ccccc1F,nt,i,?,10µM,?,?
Cc1ccc(S(=O)(=O)Nc2ccc3c(c2)nc2n3CCN(Cc3ccccc3)C2)cc1,i,i,i,16µM,?,?
